Assay results reported in PubChem BioAssay (NCI).
The panel holds about 83,000 compounds, 20% with a hit somewhere; the sample as a whole holds those more often.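 Results are percent growth after 48 hours of single-concentration exposure. 100 means growth as in untreated cells, lower positive values show inhibition; negative values down to -100 show cell death.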 Values without a mark were called inactive. The source made the active and inactive calls. The calls were made as follows: active = growth percent below 10; inactive = the rest.

What was measured:
Test in all cases: NCI-60 one-dose screen, 48 h (100 = growth as untreated, 0 = no growth, -100 = all killed)
Conditions in all cases: 10 µM unless noted
SK-MEL-2 melanoma = test system: SK-MEL-2 melanoma
EKVX NSCLC = test system: EKVX NSCLC
SN12C renal = test system: SN12C renal
UO-31 renal = test system: UO-31 renal
ACHN renal = test system: ACHN renal
CAKI-1 renal = test system: CAKI-1 renal
A498 renal = test system: A498 renal
CCRF-CEM leukemia = test system: CCRF-CEM leukemia
MOLT-4 leukemia = test system: MOLT-4 leukemia
TK-10 renal = test system: TK-10 renal

SMILES: O=c1ccn2nc3ccccc3c2[nH]1
- growth (SK-MEL-2 melanoma): 108%
- growth (EKVX NSCLC): 63.6%
- growth (SN12C renal): 84.8%
- growth (UO-31 renal): 76.6%
- growth (ACHN renal): 91.1%
- growth (CAKI-1 renal): 89.4%
- growth (A498 renal): 125%
- growth (CCRF-CEM leukemia): 118%
- growth (MOLT-4 leukemia): 108%

SMILES: CC1CC2Oc3ccc(Cl)cc3C(=O)N2O1 (stereo not given)
- growth (SK-MEL-2 melanoma): 98.6%
- growth (EKVX NSCLC): 109%
- growth (SN12C renal): 105%
- growth (UO-31 renal): 92.9%
- growth (ACHN renal): 102%
- growth (CAKI-1 renal): 97.1%
- growth (A498 renal): 86.9%
- growth (MOLT-4 leukemia): 105%

SMILES: CCCCOc1nc2ccccc2cc1C1CNC(=O)c2ccccc2N1 (stereo not given)
- growth (SK-MEL-2 melanoma): 15.7%
- growth (EKVX NSCLC): 33%
- growth (SN12C renal): 44.1%
- growth (UO-31 renal): 41.3%
- growth (ACHN renal): 46.7%
- growth (CAKI-1 renal): 42.6%
- growth (A498 renal): -11.2% (active)
- growth (CCRF-CEM leukemia): 12.6%

SMILES: O=C(Nc1cccc2c(O)c(N=Nc3ccc(S(=O)(=O)Nc4nccs4)cc3)cc(N=Nc3ccc(S(=O)(=O)Nc4nccs4)cc3)c12)C(Cl)Cl
- growth (SK-MEL-2 melanoma): 52.6%
- growth (EKVX NSCLC): 90.5%
- growth (SN12C renal): 111%
- growth (UO-31 renal): 68.3%
- growth (ACHN renal): 57.4%
- growth (CAKI-1 renal): 76.8%
- growth (A498 renal): 85%
- growth (CCRF-CEM leukemia): 72.5%
- growth (MOLT-4 leukemia): 153%

SMILES: CC(=O)c1ccc(NCC(=O)Nc2ccccn2)cc1
- growth (SK-MEL-2 melanoma): 105%
- growth (EKVX NSCLC): 101%
- growth (SN12C renal): 106%
- growth (UO-31 renal): 86.4%
- growth (ACHN renal): 103%
- growth (CAKI-1 renal): 87.9%
- growth (A498 renal): 104%
- growth (MOLT-4 leukemia): 100%

SMILES: c1ccc(Nc2nc(-c3ccccn3)cs2)nc1
- growth (SK-MEL-2 melanoma): 27.6%
- growth (EKVX NSCLC): 30.7%
- growth (SN12C renal): 13.4%
- growth (UO-31 renal): 0.382% (active)
- growth (TK-10 renal): 37%
- growth (CAKI-1 renal): -13.3% (active)
- growth (A498 renal): 28.3%
- growth (MOLT-4 leukemia): 14.2%

SMILES: CCN1C(=O)N(CC)C2Nn3c(s/c(=C\c4ccc(Cl)cc4Cl)c3=O)=NC21 (stereo not given)
- growth (SK-MEL-2 melanoma): 71.2%
- growth (EKVX NSCLC): 68.8%
- growth (SN12C renal): 43.3%
- growth (UO-31 renal): 53.5%
- growth (ACHN renal): 37.6%
- growth (CAKI-1 renal): 36.9%
- growth (A498 renal): 21.4%
- growth (CCRF-CEM leukemia): 41.7%

SMILES: N#Cc1c(-c2ccccn2)[nH]c(=S)[nH]c1=O
- growth (SK-MEL-2 melanoma): 93.7%
- growth (EKVX NSCLC): 101%
- growth (SN12C renal): 112%
- growth (UO-31 renal): 84.6%
- growth (CAKI-1 renal): 98.8%
- growth (A498 renal): 89.6%
- growth (MOLT-4 leukemia): 99.3%

SMILES: COc1ccc(-c2nc(SCC(=O)Nc3nc(-c4ccccc4)cs3)[nH]c(=O)c2C#N)cc1
- growth (SK-MEL-2 melanoma): 90.5%
- growth (EKVX NSCLC): 101%
- growth (SN12C renal): 108%
- growth (UO-31 renal): 59%
- growth (ACHN renal): 104%
- growth (CAKI-1 renal): 82.8%
- growth (A498 renal): 80.4%
- growth (CCRF-CEM leukemia): 97.2%
- growth (MOLT-4 leukemia): 89.9%

SMILES: CC/C=C\C/C=C\C[C@H](O)C/C=C1/C(=O)C=C[C@@H]1C/C=C\CCCC(=O)O
- growth (SK-MEL-2 melanoma): 23.2%
- growth (EKVX NSCLC): 95.3%
- growth (SN12C renal): 16.9%
- growth (UO-31 renal): 57%
- growth (ACHN renal): 60.2%
- growth (CAKI-1 renal): 37.8%
- growth (A498 renal): 96.6%
- growth (MOLT-4 leukemia): 7.61% (active)

SMILES: COC(=O)c1ccc(CSc2nnc(-c3c(C)nc4ccc(C)cn34)o2)cc1
- growth (SK-MEL-2 melanoma): 105%
- growth (EKVX NSCLC): 102%
- growth (SN12C renal): 99.2%
- growth (UO-31 renal): 85.9%
- growth (ACHN renal): 98.3%
- growth (CAKI-1 renal): 92.9%
- growth (A498 renal): 93.5%
- growth (CCRF-CEM leukemia): 106%
- growth (MOLT-4 leukemia): 94.4%

SMILES: CCOC(=O)c1c(-c2ccc(Cl)cc2)c(C#N)c(=O)n(-c2ccccc2CC)c1N
- growth (SK-MEL-2 melanoma): 114%
- growth (EKVX NSCLC): 90.6%
- growth (SN12C renal): 92.1%
- growth (UO-31 renal): 71.6%
- growth (ACHN renal): 89.5%
- growth (CAKI-1 renal): 105%
- growth (A498 renal): 97.5%
- growth (CCRF-CEM leukemia): 17.7%
- growth (MOLT-4 leukemia): 70.3%

SMILES: C[C@H]1[C@H]2[C@H]3CC[C@@H]4[C@@]5(C)C/C(=C/c6cccnc6)C(=O)C(C)(C)[C@@H]5CC[C@@]4(C)[C@]3(C)CC[C@]23CO[C@]1(C)[C@@H](C(=O)/C=C\c1cccnc1)C3
- growth (SK-MEL-2 melanoma): -25.5% (active)
- growth (EKVX NSCLC): -1.58% (active)
- growth (SN12C renal): -17.7% (active)
- growth (ACHN renal): -22.2% (active)
- growth (CAKI-1 renal): 9.32% (active)
- growth (A498 renal): -59.1% (active)
- growth (MOLT-4 leukemia): 16.7%

SMILES: S=C(Cc1ccc2c(c1)CCCC2)N1CCOCC1
- growth (SK-MEL-2 melanoma): 87.1%
- growth (EKVX NSCLC): 97.5%
- growth (SN12C renal): 101%
- growth (TK-10 renal): 106%
- growth (ACHN renal): 101%
- growth (CAKI-1 renal): 102%
- growth (A498 renal): 101%
- growth (CCRF-CEM leukemia): 119%

SMILES: Fc1c[c-]c(-c2ccccn2)c(F)c1.[CH3-].[Pt+2].c1ccc(P(C[PH+](c2ccccc2)c2ccccc2)c2ccccc2)cc1
- growth (SK-MEL-2 melanoma): -39% (active)
- growth (EKVX NSCLC): -12% (active)
- growth (SN12C renal): -32.2% (active)
- growth (TK-10 renal): -30.5% (active)
- growth (ACHN renal): -100% (active)
- growth (CAKI-1 renal): -73.8% (active)
- growth (A498 renal): -79.3% (active)
- growth (MOLT-4 leukemia): 0% (active)

SMILES: COc1cc2nc(Cl)nc(Nc3ccc(S(=O)(=O)Nc4nccs4)cc3)c2cc1OC
- growth (SK-MEL-2 melanoma): 102%
- growth (EKVX NSCLC): 93.9%
- growth (SN12C renal): 95.7%
- growth (TK-10 renal): 119%
- growth (ACHN renal): 88.2%
- growth (CAKI-1 renal): 88.2%
- growth (A498 renal): 136%
- growth (CCRF-CEM leukemia): 117%
- growth (MOLT-4 leukemia): 99.3%

SMILES: Cc1ccc2nc3ccccc3c(NCc3ccccc3)c2c1
- growth (SK-MEL-2 melanoma): 100%
- growth (EKVX NSCLC): 49.6%
- growth (SN12C renal): 25.5%
- growth (TK-10 renal): 75.3%
- growth (ACHN renal): 23.2%
- growth (CAKI-1 renal): 35.5%
- growth (A498 renal): 11.4%
- growth (CCRF-CEM leukemia): 34.9%

SMILES: COCCN(C(=O)c1ccc(F)cc1F)c1c(N)n(Cc2ccccc2)c(=O)[nH]c1=O
- growth (SK-MEL-2 melanoma): 98.7%
- growth (EKVX NSCLC): 109%
- growth (SN12C renal): 108%
- growth (TK-10 renal): 119%
- growth (ACHN renal): 103%
- growth (CAKI-1 renal): 106%
- growth (A498 renal): 100%
- growth (MOLT-4 leukemia): 98.1%

SMILES: Cc1cc(Cl)nc(NCc2cc(Nc3ccnc4cc(Cl)ccc34)ccc2F)n1
- growth (SK-MEL-2 melanoma): 77.1%
- growth (EKVX NSCLC): 68.1%
- growth (SN12C renal): 52.8%
- growth (TK-10 renal): 67.1%
- growth (ACHN renal): 76.1%
- growth (CAKI-1 renal): 75.3%
- growth (A498 renal): 63.3%
- growth (CCRF-CEM leukemia): 28.9%

SMILES: Cc1cc(NCc2cc(Nc3ccnc4cc(Cl)ccc34)ccc2F)nc(Cl)n1
- growth (SK-MEL-2 melanoma): 54.6%
- growth (EKVX NSCLC): 39.4%
- growth (SN12C renal): 37.2%
- growth (TK-10 renal): 38.1%
- growth (CAKI-1 renal): 56.5%
- growth (A498 renal): 41.3%
- growth (CCRF-CEM leukemia): 42.8%

SMILES: CCCCC1CCCCN1C(=O)OCC (stereo not given)
- growth (SK-MEL-2 melanoma): 101%
- growth (EKVX NSCLC): 122%
- growth (SN12C renal): 103%
- growth (TK-10 renal): 92.7%
- growth (ACHN renal): 103%
- growth (CAKI-1 renal): 101%
- growth (A498 renal): 102%
- growth (CCRF-CEM leukemia): 108%
- growth (MOLT-4 leukemia): 115%

SMILES: C#Cc1cccc(NC(=O)c2ccc(NC(=O)CCl)cc2)c1
- growth (SK-MEL-2 melanoma): 31.3% [8.25 µM]
- growth (EKVX NSCLC): 104% [8.25 µM]
- growth (SN12C renal): -78.4% [8.25 µM] (active)
- growth (TK-10 renal): -63.2% [8.25 µM] (active)
- growth (ACHN renal): -98.2% [8.25 µM] (active)
- growth (CAKI-1 renal): 9.54% [8.25 µM] (active)
- growth (A498 renal): 65% [8.25 µM]
- growth (CCRF-CEM leukemia): 12.1% [8.25 µM]
- growth (MOLT-4 leukemia): 14% [8.25 µM]

SMILES: CCCCCCCCCCCCCCCCCCOc1ccccc1CC(=O)OCCC[N+](C)(C)C
- growth (SK-MEL-2 melanoma): 87.7%
- growth (EKVX NSCLC): 79%
- growth (SN12C renal): 36%
- growth (TK-10 renal): 50.1%
- growth (CAKI-1 renal): 43.6%
- growth (A498 renal): 98.5%
- growth (CCRF-CEM leukemia): 25.7%

SMILES: NC(N)=Nc1nc2ccccc2n2c1nc1ccccc12
- growth (SK-MEL-2 melanoma): 70.3%
- growth (EKVX NSCLC): 36.3%
- growth (SN12C renal): 28.3%
- growth (TK-10 renal): 46.2%
- growth (ACHN renal): 11.7%
- growth (CAKI-1 renal): 23.2%
- growth (A498 renal): 52.5%
- growth (CCRF-CEM leukemia): 25.7%
- growth (MOLT-4 leukemia): 7.99% (active)

SMILES: C[C@H](NC(=O)[C@@H]1CSSC[C@@H](NC(=O)c2nc3ccccc3cc2O)C(=O)NCC(=O)N1C)c1ccccc1
- growth (SK-MEL-2 melanoma): 62.2%
- growth (EKVX NSCLC): 42%
- growth (SN12C renal): -17.7% (active)
- growth (TK-10 renal): 59.9%
- growth (ACHN renal): 44.7%
- growth (CAKI-1 renal): 83.2%
- growth (A498 renal): 112%
- growth (MOLT-4 leukemia): -8.45% (active)
